In PubChem BioAssay:
Results filed as inconclusive are left out. Calls of active or inactive are those of the source.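 The calls were made as follows, unless noted: active = inhibition above the screen-wide mean plus 3 SD, about 51%; inactive = the rest.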

Columns and labels:
[1] = rapamycin-like changes in RPL19A-GFP expression – cell-based, S. cerevisiae, multiplex flow cytometry, primary screen (AID 1862; in the data active = percent of DMSO control GFP below about 86%;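 also: lower values mimic rapamycin by blocking the RPL19A rise seen in DMSO cells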); conditions: S. cerevisiae RPL19A-GFP strain, flow cytometry fluorescence, 3 h; at 10 µM; stronger effect = lower value
[2] = TOR pathway GLN3 branch reporter MEP2-GFP changes – S. cerevisiae, multiplex flow cytometry, primary screen (AID 1867;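 active = GFP response, as percent of the DMSO control, above the screen-wide mean plus 3 SD, about 139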;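 also: median GFP channel fluorescence of barcode-gated MEP2-GFP cells measured by flow cytometry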); conditions: S. cerevisiae MEP2-GFP strain, 3 h, at 10 µM, stronger effect = higher value, 100% means same as DMSO wells
[3] = TOR pathway RTG branch CIT2 reporter changes – S. cerevisiae, GFP fusion, multiplex flow cytometry, primary screen (AID 1870;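 active = percent response above a set limit, the screen-wide mean plus 3 SD, cut at about 130% in these data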;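 also: barcoded CIT2-GFP strain pooled with four other GFP strains with rapamycin as positive control; median GFP fluorescence per well over plate mean of DMSO wells so 100% = DMSO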); conditions: S. cerevisiae CIT2-GFP expression, 3 h, at 10 µM, stronger effect = higher value
[4] = TOR pathway LAP4-GFP level changes – S. cerevisiae, multiplex flow cytometry, primary screen (AID 1873;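 active = GFP signal, as percent of the solvent control, above the screen mean plus 3 SD, about 149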); conditions: S. cerevisiae LAP4-GFP expression, 3 h, at 10 µM, stronger effect = higher value
[5] = yeast AGP1-GFP level changes, GLN3 branch – cell-based, multiplex flow cytometry, S. cerevisiae, primary screen (AID 1887;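 active = GFP signal above the screen-wide mean plus 3 SD, that is over about 124.5% of the solvent control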;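 also: AGP1-GFP fusion strain of S. cerevisiae within a five-strain barcoded multiplex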); conditions: 3 h, at 10 µM, stronger effect = higher value
[6] = reduced mouse 2C T cell binding to pMHC/ICAM-1 vesicles – MLPCN validation set, flow cytometry, LFA-1/ICAM-1 modulator project, pilot screen (AID 2523;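 active = response below a set limit, under 55% cells CD8-positive and vesicle-bound, and CD8 cells' 90th-percentile brightness under 279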;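 as to vesicle binding response: mean PE anti-B7-1 fluorescence of CD8+ cells relative to row control; 100% = QL9-loaded vesicles with DMSO vehicle in the same plate row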); conditions: 2C mouse CD8+ T cells, at 7 µM, stronger effect = lower value; double positive events: measured here: CD8+/vesicle+ event percentage
[7] = target: Integrin beta-1 (Homo sapiens) + Integrin alpha-4 (Homo sapiens) (UniProt P13612+P05556); assay: alpha4beta1 integrin LIBS antibody binding reduction – U937 cells, HUTS-21 mAb, flow cytometry, validation set, VLA-4 allosteric modulator project, pilot screen (AID 2674;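 active = inhibition above 50%, about 3 SD of the validation set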;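 also: antibody binding induced by the VLA-4 ligand LDV present at three times its Kd; 0% = LDV ligand with antibody and no compound and 100% = antibody without LDV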); conditions: HUTS-21 LIBS mAb binding, at 6.7 µM, stronger effect = higher value, binding induced by LDV ligand
Sequence of Integrin beta-1 (Homo sapiens) + Integrin alpha-4 (Homo sapiens) (P05556 whole entry, looked up): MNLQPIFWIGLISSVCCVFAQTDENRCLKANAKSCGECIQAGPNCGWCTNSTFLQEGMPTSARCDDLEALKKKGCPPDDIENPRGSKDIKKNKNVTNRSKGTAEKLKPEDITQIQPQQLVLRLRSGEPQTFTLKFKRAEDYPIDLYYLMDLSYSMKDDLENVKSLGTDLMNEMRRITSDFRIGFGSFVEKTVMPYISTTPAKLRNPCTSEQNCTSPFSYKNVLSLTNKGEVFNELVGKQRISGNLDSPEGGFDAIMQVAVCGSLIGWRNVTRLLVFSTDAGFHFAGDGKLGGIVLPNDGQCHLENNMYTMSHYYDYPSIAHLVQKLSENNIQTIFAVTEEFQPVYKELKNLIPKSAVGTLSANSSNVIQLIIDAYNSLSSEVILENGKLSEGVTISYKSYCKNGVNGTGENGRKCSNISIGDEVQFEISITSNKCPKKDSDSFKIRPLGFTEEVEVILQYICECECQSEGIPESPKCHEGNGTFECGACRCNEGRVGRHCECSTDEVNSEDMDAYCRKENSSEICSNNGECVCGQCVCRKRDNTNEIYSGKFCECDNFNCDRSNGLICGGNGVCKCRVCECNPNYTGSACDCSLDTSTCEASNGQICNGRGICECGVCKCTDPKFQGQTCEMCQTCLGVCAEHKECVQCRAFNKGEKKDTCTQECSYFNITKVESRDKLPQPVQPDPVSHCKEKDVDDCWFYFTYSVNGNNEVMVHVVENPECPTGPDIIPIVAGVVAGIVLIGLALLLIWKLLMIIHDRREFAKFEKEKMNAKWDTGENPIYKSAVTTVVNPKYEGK
Sequence of Integrin beta-1 (Homo sapiens) + Integrin alpha-4 (Homo sapiens) (P13612 whole entry, looked up): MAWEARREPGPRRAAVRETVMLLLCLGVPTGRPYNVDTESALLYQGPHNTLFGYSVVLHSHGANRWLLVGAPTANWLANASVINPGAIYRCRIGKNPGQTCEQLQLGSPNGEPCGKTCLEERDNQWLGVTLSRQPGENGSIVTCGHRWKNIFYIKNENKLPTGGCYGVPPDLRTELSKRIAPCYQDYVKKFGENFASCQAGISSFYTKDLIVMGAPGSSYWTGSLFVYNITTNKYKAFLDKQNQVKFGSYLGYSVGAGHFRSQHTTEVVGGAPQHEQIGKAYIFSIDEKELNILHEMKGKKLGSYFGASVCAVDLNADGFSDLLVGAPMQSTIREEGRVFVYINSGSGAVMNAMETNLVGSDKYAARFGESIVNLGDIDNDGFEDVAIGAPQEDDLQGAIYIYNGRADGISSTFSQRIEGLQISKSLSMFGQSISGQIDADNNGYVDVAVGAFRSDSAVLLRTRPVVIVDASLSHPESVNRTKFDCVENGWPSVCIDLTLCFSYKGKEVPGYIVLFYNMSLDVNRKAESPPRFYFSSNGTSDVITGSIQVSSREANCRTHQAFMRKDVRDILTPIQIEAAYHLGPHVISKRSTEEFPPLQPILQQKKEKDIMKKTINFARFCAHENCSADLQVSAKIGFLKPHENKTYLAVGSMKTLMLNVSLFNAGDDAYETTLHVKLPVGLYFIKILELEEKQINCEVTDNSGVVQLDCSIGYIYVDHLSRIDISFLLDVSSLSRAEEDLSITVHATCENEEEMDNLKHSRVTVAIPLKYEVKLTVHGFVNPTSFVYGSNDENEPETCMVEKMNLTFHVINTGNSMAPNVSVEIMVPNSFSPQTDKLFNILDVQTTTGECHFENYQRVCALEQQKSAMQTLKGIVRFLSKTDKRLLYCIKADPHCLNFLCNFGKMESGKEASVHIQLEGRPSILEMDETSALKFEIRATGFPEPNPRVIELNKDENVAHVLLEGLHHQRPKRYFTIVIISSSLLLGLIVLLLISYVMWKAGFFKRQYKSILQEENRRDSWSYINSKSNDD

[8] = calorie-restriction mimetic ROS inhibitors, yeast – validation compound set, pilot screen (AID 2706;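 active = superoxide response below 65% of plate, a cut near 3 SD across the whole screen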;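 also: yeast exposed to compound for one week at 30 degrees C before staining; 100% = mean of all compound wells on the same plate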); conditions: S. cerevisiae aging, superoxide DHE fluorescence; at 10 µM; stronger effect = lower value
[9] = target: Beta-adrenergic receptor kinase 1 (Homo sapiens) (UniProt P25098); assay: GRK2 binders displacing RNA aptamer, biochemical, validation, human GRK2, bead flow cytometry (AID 488806;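 active = aptamer binding inhibition above 30%, about 3 SD of noise from non-fluorescent compounds; inactive = inhibition at or below 30%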); conditions: bead-bound GRK2, FAM-aptamer displacement, at 10 µM, stronger effect = higher value
Sequence of Beta-adrenergic receptor kinase 1 (Homo sapiens) (P25098 whole entry, looked up): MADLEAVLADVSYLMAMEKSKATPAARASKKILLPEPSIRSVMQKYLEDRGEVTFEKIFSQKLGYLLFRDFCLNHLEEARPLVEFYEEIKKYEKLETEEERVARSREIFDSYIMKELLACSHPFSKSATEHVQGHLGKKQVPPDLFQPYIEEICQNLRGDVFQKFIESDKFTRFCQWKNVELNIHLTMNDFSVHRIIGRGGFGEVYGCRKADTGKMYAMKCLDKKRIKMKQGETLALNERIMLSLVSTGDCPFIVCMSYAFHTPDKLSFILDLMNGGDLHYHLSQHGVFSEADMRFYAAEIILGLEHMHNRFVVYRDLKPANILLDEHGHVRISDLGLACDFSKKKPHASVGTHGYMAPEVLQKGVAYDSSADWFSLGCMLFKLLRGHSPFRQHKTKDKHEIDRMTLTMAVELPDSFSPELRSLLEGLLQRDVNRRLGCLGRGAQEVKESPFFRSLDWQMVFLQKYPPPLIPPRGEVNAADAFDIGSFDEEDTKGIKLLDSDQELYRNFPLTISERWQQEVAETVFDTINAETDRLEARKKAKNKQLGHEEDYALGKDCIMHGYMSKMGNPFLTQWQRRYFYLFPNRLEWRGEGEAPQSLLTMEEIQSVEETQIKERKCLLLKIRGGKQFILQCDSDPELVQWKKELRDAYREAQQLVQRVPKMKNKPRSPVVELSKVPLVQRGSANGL

[10] = target: Beta-2 adrenergic receptor (Homo sapiens) (UniProt P07550); assay: agonist-induced loss of surface beta2AR – cell-based, FAP fluorogen, flow cytometry, validation set, pilot screen (AID 504459;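 active = percent response above 42, roughly 3 SD of non-fluorescent test compounds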;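 also: agonist-driven loss of surface beta2AR via internalization measured by FAP dye flow cytometry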); conditions: Am2.2-beta2AR cells, at 10 µM, stronger effect = higher value
Sequence of Beta-2 adrenergic receptor (Homo sapiens) (P07550 whole entry, looked up): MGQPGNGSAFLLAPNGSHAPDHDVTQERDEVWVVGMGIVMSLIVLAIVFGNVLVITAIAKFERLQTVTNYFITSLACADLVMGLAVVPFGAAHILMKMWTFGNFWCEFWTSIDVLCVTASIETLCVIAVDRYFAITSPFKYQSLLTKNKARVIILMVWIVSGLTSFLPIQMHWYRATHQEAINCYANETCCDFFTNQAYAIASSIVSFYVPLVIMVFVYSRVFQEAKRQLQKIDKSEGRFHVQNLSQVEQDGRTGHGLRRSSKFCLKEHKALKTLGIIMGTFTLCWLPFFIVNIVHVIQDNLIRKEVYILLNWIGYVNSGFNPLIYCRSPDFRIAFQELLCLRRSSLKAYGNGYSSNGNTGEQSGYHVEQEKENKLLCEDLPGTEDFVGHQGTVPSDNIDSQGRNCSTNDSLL

[11] = target: AP-2 complex subunit beta (Homo sapiens) (UniProt P63010); assay: beta-arrestin/AP2 interaction blockers – biochemical, validation set, GST-AP2 beads, flow cytometry, pilot screen (AID 504541;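 active = inhibition above 54%, about 3 SD of non-fluorescent compounds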;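 also: AP2 carries R879A mutation and is captured from E. coli lysate; bead-bound FITC arrestin peptide fluorescence measuring arrestin peptide binding to AP2; 0% = DMSO wells and 100% = excess unlabeled arrestin peptide control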); conditions: FITC arrestin peptide, at 10 µM, stronger effect = higher value, AP2 beta2 appendage fragment, R879A mutant
Sequence of AP-2 complex subunit beta (Homo sapiens) (P63010 whole entry, looked up, the tested form may be a part, one chain of several): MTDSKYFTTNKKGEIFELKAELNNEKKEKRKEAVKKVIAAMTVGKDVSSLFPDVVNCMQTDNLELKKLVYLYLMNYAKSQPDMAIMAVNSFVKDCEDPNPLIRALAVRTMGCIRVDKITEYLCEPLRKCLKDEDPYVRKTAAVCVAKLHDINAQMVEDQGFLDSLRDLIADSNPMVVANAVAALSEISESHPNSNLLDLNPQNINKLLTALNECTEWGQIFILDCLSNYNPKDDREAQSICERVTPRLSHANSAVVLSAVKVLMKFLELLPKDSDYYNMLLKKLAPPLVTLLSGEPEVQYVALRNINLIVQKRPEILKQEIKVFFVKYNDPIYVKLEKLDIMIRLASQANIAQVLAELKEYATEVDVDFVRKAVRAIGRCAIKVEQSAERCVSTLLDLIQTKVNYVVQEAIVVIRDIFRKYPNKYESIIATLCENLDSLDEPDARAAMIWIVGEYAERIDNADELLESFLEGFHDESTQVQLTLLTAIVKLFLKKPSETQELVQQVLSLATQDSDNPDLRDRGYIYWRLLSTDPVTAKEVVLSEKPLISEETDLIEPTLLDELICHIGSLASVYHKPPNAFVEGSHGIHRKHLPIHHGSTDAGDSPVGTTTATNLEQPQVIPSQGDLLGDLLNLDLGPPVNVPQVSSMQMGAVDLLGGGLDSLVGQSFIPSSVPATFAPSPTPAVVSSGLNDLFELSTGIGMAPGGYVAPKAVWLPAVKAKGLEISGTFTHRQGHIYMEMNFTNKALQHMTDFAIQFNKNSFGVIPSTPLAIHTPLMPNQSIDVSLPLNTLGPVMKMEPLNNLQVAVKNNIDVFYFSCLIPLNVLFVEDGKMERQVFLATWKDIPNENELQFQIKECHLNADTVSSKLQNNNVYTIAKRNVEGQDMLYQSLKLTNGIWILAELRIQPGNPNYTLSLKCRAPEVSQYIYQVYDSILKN

[12] = cytosolic pH regulators acting via V-ATPase – S. cerevisiae, pHLuorin, HTS validation (AID 504600; in the data active = response above about 15%;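 also: plate controls were DMSO for no effect and reference compound for full effect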); conditions: V-ATPase proton transport, at 10 µM, stronger effect = higher value
[13] = system: anti-desmoglein-3 scFv antibody binding to human DSG3; assay: blockers of pathogenic pemphigus antibody–desmoglein-3 binding – biochemical, validation compound set, bead-based, flow cytometry, pilot screen (AID 588368;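 active = binding below the plate cutoff, the plate median minus 3 SD, with a reading above zero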;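 also: signal is the median channel fluorescence of bead-bound GFP antibody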); conditions: Protein G beads, DSG3-Fc, scFv-GFP binding, at 10 µM, stronger effect = lower value
[14] = Nile Red efflux blockade in pump-expressing yeast – validation compound set, multiplex, phenotypic, pilot screen (AID 588506;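 active = efflux inhibition above 0.42, the validation set average plus 4 SD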;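 also: Nile Red retained in cells so higher fluorescence means more efflux inhibition; 0 = negative control wells and 1 = enniatin B 25 µM full block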); conditions: S. cerevisiae pump-expressing triplex, Nile Red efflux flow cytometry; at 10 µM; stronger effect = higher value; the pumps come from Candida albicans
[15] = target: ATP-binding cassette sub-family B member 6 (Homo sapiens) (UniProt Q9NP58); assay: blockers of ABCB6-driven porphyrin uptake – K562-ABCB6 cells, flow cytometry, validation set, pilot screen (AID 588550); conditions: K562-ABCB6 porphyrin accumulation, 1 h, at 10 µM, stronger effect = higher value;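 also: 0% = DMSO wells and 100% = benzethonium chloride 70 µM positive control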
Sequence of ATP-binding cassette sub-family B member 6 (Homo sapiens) (Q9NP58 whole entry, looked up): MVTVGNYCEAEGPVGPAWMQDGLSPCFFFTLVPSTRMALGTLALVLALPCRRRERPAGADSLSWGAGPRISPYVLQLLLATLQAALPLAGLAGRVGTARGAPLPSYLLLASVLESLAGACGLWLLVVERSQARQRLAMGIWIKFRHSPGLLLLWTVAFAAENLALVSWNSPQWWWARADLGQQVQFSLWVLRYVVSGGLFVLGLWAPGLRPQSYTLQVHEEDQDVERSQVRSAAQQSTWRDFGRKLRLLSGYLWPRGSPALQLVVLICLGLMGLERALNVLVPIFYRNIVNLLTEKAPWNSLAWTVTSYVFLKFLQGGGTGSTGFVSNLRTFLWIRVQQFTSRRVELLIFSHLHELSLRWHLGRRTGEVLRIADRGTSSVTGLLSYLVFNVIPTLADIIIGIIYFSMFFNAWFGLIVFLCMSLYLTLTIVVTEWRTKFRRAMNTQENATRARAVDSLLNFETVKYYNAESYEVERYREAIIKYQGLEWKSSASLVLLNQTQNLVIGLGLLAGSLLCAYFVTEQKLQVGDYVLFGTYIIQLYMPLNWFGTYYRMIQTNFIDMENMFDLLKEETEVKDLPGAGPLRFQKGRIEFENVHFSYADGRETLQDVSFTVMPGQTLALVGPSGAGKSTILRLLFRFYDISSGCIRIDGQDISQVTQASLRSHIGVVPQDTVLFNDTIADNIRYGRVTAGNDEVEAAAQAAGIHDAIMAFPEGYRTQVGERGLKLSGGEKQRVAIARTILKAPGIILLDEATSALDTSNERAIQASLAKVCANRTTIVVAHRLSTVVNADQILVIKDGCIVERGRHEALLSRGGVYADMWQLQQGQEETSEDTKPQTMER

[16] = AML differentiation inducers, ER-HoxA9 marrow cells – cell-based, GFP/MAC1 double positive, flow cytometry, validation set, primary screen (AID 588685;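 active = differentiation response of at least 50%, scaled between solvent and reference control, from cells with both markers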;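 also: compound exposure lasts four days before antibody staining and flow analysis; 0% = DMSO wells and 100% = 5 µM fulvestrant positive control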); conditions: stronger effect = higher value, normalized: vehicle 0, fulvestrant 100

| Structure (SMILES) | percent of DMSO control GFP [1] | GFP response vs DMSO [2] | percent response of DMSO control [3] | GFP response vs DMSO [4] | GFP response, % of DMSO [5] | double positive events [6] | vesicle binding response [6] | inhibition [7] | superoxide response (% of plate) [8] | aptamer binding inhibition [9] | response [10] | inhibition [11] | response [12] | binding (% of control) [13] | efflux inhibition (fraction of control) [14] | inhibition [15] | differentiation response [16] |
| --- | --- | --- | --- | --- | --- | --- | --- | --- | --- | --- | --- | --- | --- | --- | --- | --- | --- |
| O=C(O)C1[C@H]2C(=O)N(C3CCCC3)C[C@]23C=C[C@H]1O3 (stereo not given in full) | 99.5% (inactive) | 104% (inactive) | 101% (inactive) | 121% (inactive) | 113% (inactive) | 57.9% | 153% (inactive) | 11.7% (inactive) | 88% (inactive) | -2% (inactive) | -17.8% (inactive) | -2.45% (inactive) | -1.21% (inactive) | 101% (inactive) | 0.04 (inactive) | 1% (inactive) | -6.96% (inactive) |
| Cc1nnc(NS(=O)(=O)c2ccc(N)cc2)s1 | 92.4% (inactive) | 126% (inactive) | 92.6% (inactive) | 83.6% (inactive) | 92.8% (inactive) | 61.7% | 123% (inactive) | 19.1% (inactive) | 102% (inactive) | 8% (inactive) | 2.41% (inactive) | 2.68% (inactive) | 0.26% (inactive) | 100% (inactive) | -0.24 (inactive) | 14% (inactive) | 0% (inactive) |
| Cc1ccc(C2CC(c3cccs3)=NN2C(=O)c2ccco2)o1 (stereo not given) | 92.6% (inactive) | 87.6% (inactive) | 89.3% (inactive) | 82.8% (inactive) | 87% (inactive) | 62.2% | 135% (inactive) | 2.93% (inactive) | 106% (inactive) | -1% (inactive) | -25.7% (inactive) | -17.3% (inactive) | -7.57% (inactive) | 107% (inactive) | 0.275 (inactive) | -1% (inactive) | 1.28% (inactive) |
| COc1ccc(C=O)c(OC)c1 | 100% (inactive) | 98.6% (inactive) | 99% (inactive) | 99.5% (inactive) | 104% (inactive) | 60.9% | 188% (inactive) | 26.1% (inactive) | 93.3% (inactive) | 1% (inactive) | -22.1% (inactive) | 62.3% (active) | -1.57% (inactive) | 101% (inactive) | 0.08 (inactive) | -6% (inactive) | -9.91% (inactive) |
| CC(C)(C)NCC(O)COc1ccccc1C(=O)CCc1ccccc1 (stereo not given) | 101% (inactive) | 101% (inactive) | 96.4% (inactive) | 108% (inactive) | 122% (inactive) | 60.4% | 196% (inactive) | 44% (inactive) | 129% (inactive) | -1% (inactive) | -37.6% (inactive) | -9.53% (inactive) | -4.49% (inactive) | 104% (inactive) | 0.04 (inactive) | 8% (inactive) | 46.2% (inactive) |
| CCOC(=O)C(=O)N1CCN(c2ccccc2OC)CC1 | 97.9% (inactive) | 112% (inactive) | 98.6% (inactive) | 94.8% (inactive) | 104% (inactive) | 64.7% | 175% (inactive) | -9.13% (inactive) | 98% (inactive) | 3% (inactive) | 3.6% (inactive) | 14.2% (inactive) | -4.83% (inactive) | 102% (inactive) | -0.125 (inactive) | 7% (inactive) | -8.96% (inactive) |
| Cc1ccc(O)c(CCc2ccccc2)n1 | 100% (inactive) | 109% (inactive) | 94.2% (inactive) | 90.7% (inactive) | 98.3% (inactive) | 61.6% | 222% (inactive) | -4.6% (inactive) | 106% (inactive) | 2% (inactive) | -1.92% (inactive) | 3.07% (inactive) | 0.6% (inactive) | 98.4% (inactive) | -0.04 (inactive) | 19% (inactive) | 6.11% (inactive) |
| COc1cc2cc(C(=O)O)[nH]c2c(OC)c1OC | 102% (inactive) | 106% (inactive) | 96.6% (inactive) | 106% (inactive) | 99.5% (inactive) | 61% | 187% (inactive) | -1.49% (inactive) | 112% (inactive) | 0% (inactive) | -2.07% (inactive) | -16.9% (inactive) | -0.34% (inactive) | 98.7% (inactive) | -0.32 (inactive) | -4% (inactive) | 8.06% (inactive) |
| COc1ccc(/C=C/C(=O)Nc2ccccc2C(=O)O)cc1OC | 111% (inactive) | 110% (inactive) | 106% (inactive) | 76.9% (inactive) | 99.5% (inactive) | 60.2% | 50.8% (inactive) | -5.64% (inactive) | 123% (inactive) | 3% (inactive) | 12.8% (inactive) | -8.31% (inactive) | 6.81% (inactive) | 96.9% (inactive) | 0.02 (inactive) | 3% (inactive) | -5.62% (inactive) |
| CSCCC1NC2(C(=O)Nc3ccc(Cl)cc32)[C@@H]2C(=O)N(C3CCCC3)C(=O)[C@H]12 (stereo not given in full) | 101% (inactive) | 109% (inactive) | 103% (inactive) | 102% (inactive) | 98.9% (inactive) | 59.4% | 121% (inactive) | -37.3% (inactive) | 94.5% (inactive) | 6% (inactive) | -27.1% (inactive) | -6.32% (inactive) | 1.16% (inactive) | 109% (inactive) | -0.29 (inactive) | -10% (inactive) | 1.28% (inactive) |
